According to PubChem BioAssay (NCI):
The panel holds about 83,000 compounds, 20% with a hit somewhere; the sample as a whole holds those more often.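 96-well plates, one dose, 48 hours. Percent growth reported; active if below 10.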 Calls of active or inactive are those of the source.

Columns and labels:
Assay in all cases: NCI-60 one-dose screen, 48 h (100 = growth as untreated, 0 = no growth, -100 = all killed)
Conditions in all cases: 10 µM
[1] = test system: SR leukemia
[2] = test system: RPMI-8226 leukemia
[3] = test system: OVCAR-8 ovarian
[4] = test system: OVCAR-5 ovarian
[5] = test system: OVCAR-4 ovarian
[6] = test system: SK-OV-3 ovarian
[7] = test system: IGROV1 ovarian
[8] = test system: OVCAR-3 ovarian
[9] = test system: HS 578T breast
[10] = test system: NCI/ADR-RES ovarian
[11] = test system: T-47D breast
[12] = test system: BT-549 breast
[13] = test system: MDA-MB-435 melanoma
[14] = test system: SW-620 colon
[15] = test system: MCF7 breast
[16] = test system: HCT-116 colon
[17] = test system: KM12 colon

Measured: growth

CC1(C)CC(OCCCC[P+](c2ccccc2)(c2ccccc2)c2ccccc2)CC(C)(C)N1O
inactive: [1] 11.7% | [4] 18.2% | [5] 21.5% | [10] 55.2% | [12] 17.3% | [16] 12.4%
active: [2] -73.5% | [3] 6.29% | [6] -13.4% | [7] -21% | [8] -46.1% | [9] -10.5% | [11] -2.14% | [13] -57.9% | [14] 2.74% | [15] -1.61% | [17] -51.6%

Clc1cc(Cl)c(Cl)c(-c2nc(-c3cccnc3)cs2)c1
active: [1] 9.83% | [11] -7.29% | [13] 4.27%
inactive: [2] 40% | [3] 78.8% | [4] 79.6% | [5] 68.7% | [6] 102% | [7] 49.6% | [8] 71.7% | [9] 98.9% | [10] 85.1% | [12] 98.3% | [14] 46.2% | [15] 63.6% | [16] 40.2% | [17] 103%

COc1cc(/C=C2\C(=O)Nc3cc(C)c(O)cc32)cc(OC)c1OC
active: [2] -18.3% | [13] -34.5%
inactive: [1] 21.4% | [3] 72.1% | [4] 94.5% | [5] 62.6% | [6] 77.5% | [7] 47.7% | [8] 35.7% | [9] 56.6% | [10] 51.4% | [11] 39.2% | [12] 42.3% | [14] 55.1% | [15] 25.7% | [16] 56.8% | [17] 21.9%

C(=C\c1nc2ccccc2s1)/c1ccc(N2CCOCC2)s1
active: [11] 1.72%
inactive: [1] 26.3% | [2] 62.9% | [3] 97.6% | [4] 112% | [5] 72.9% | [6] 98.7% | [7] 100% | [8] 85.8% | [9] 112% | [10] 69.9% | [12] 89.5% | [13] 64.9% | [14] 101% | [15] 80.2% | [16] 55.4% | [17] 48.6%

O=c1oc2c3ccc4cnccc4c3[nH]c2c2ccccc12
inactive: [3] 24.3% | [4] 46.8% | [5] 25.2% | [6] 89.1% | [7] 21.2% | [8] 38.2% | [9] 68.1% | [10] 71.5% | [12] 32.7% | [17] 28.2%
active: [1] -51.3% | [2] -21.8% | [11] -8.53% | [13] -69.8% | [14] 3.35% | [15] -12.3% | [16] -14.5%

Cc1ccc(C)c2c1sc1nc3n[nH]c(N)c3c(=N)n12
inactive: [1] 97.6% | [2] 93.2% | [3] 97.9% | [4] 106% | [5] 101% | [6] 127% | [7] 127% | [8] 114% | [9] 107% | [10] 110% | [11] 94.1% | [12] 114% | [13] 105% | [14] 107% | [15] 103% | [16] 101% | [17] 104%

COc1cc(CSc2nc3ccc(C)cc3c(=O)n2-c2ccccc2)cc(OC)c1OC
inactive: [1] 20.3% | [2] 54.9% | [3] 52.9% | [4] 46.4% | [5] 57.2% | [6] 13.6% | [7] 33.2% | [9] 28.2% | [10] 17.8% | [11] 28.2% | [12] 19.6% | [14] 29.7% | [15] 19.9% | [16] 26.6% | [17] 25.3%
active: [8] -1.43% | [13] -20%

Cc1ccc(S(=O)(=O)N2CCc3ccccc3CC2)cc1
inactive: [1] 84.8% | [2] 42.3% | [3] 79.2% | [4] 94.3% | [5] 44.8% | [6] 96.3% | [7] 104% | [8] 103% | [9] 109% | [10] 69.8% | [11] 63.1% | [12] 64.7% | [13] 101% | [14] 97.6% | [15] 60.7% | [16] 68.5% | [17] 94.3%

COc1ccccc1Cn1cc2c(c1-c1ccccc1)CCc1cnoc1-2
inactive: [1] 26.3% | [2] 38.8% | [3] 56% | [4] 77.2% | [5] 61.4% | [6] 19.1% | [7] 44.8% | [10] 21.3% | [11] 29.4% | [12] 46.9% | [14] 16.8% | [15] 19.3% | [16] 20.9% | [17] 29.5%
active: [8] 6.99% | [9] 9.97% | [13] -21.3%
